Source: PubChem (National Center for Advancing Translational Sciences (NCATS))
TRPV1 PAM = enhances activation of the human vanilloid receptor TRPV1; TRPV1-expressing cells, Fluo-8 calcium influx, capsaicin EC20 potentiation; potentiation, % at 8.33 µM; actives 0.02% (n = 320,000); Q8NER1; in the data active means potentiation above about 80%; inconclusive means between about 30% and that limit; further: 0% is about no effect
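Cells expressing TRPV1 were dye-loaded with Fluo-8 and read kinetically: 10 s baseline, 3 min after compound (agonist portion), then 2 min after EC20 capsaicin (allosteric enhancer portion). Calcium-bound dye fluorescence at 480/520 nm.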
TRPV1 agonist = human TRPV1 agonism. TRPV1-expressing cells, Fluo-8 calcium influx, agonist mode. actives 0.19% (n = 320,000). Q8NER1. activation, % at 8.33 µM; in the data active means activation above about 80%; inconclusive means between about 30% and that limit; further: 0% is about no effect
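Fluo-8 calcium influx in TRPV1-expressing cells, kinetic read (ex 480/em 520 nm). Compound added and read 3 min for agonist activity, followed by capsaicin at EC20 final and 2 min further read for enhancement.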
D1 antagonist = human D1 dopamine receptor antagonism | HEK293 TREx D1 cells, calcium flux, dopamine EC80; active compounds read low | activity change, negative = inhibition, % at 10 µM | actives 3.2% (n = 360,000) | AID 504652; in the data active means activity change below about -30%; further: on the % scale 0 is the no-effect control and ±100 the full control effect
Target sequence (P21728 whole entry, looked up): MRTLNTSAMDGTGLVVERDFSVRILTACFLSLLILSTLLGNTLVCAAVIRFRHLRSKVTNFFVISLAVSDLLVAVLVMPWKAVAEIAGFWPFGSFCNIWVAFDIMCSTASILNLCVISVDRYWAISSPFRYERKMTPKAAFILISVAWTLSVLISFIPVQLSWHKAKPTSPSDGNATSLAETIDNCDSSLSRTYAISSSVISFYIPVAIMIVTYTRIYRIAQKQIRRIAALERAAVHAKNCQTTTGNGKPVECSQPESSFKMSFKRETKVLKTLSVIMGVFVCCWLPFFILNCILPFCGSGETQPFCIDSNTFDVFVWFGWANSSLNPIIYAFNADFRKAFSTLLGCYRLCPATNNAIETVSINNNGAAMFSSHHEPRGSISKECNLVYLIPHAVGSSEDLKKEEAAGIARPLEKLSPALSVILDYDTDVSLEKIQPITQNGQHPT
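Inducible Hek293 Trex D1 cells (tetracycline, overnight, 30 C). Calcium dye 30–90 min RT. Antagonist mode: EC80 dopamine added after 180 s compound read.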
D1 potentiator = human D1 dopamine receptor positive modulation; P21728; HEK293 TREx D1 cells, calcium flux, dopamine EC20 potentiation; potentiation, % at 10 µM; actives 0.036% (n = 360,000); in the data active means potentiation above about 30%; further: 0% is about no effect
D1 agonist = human D1 receptor agonism | P21728 | actives 1% (n = 360,000) | activation, % at 2 µM | HEK293 T-REx D1 cells, calcium flux, agonist mode; in the data active means activation above about 30%; further: 0% is about no effect
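Agonism was scored from calcium flux recorded over 180 s (1 read/s) after pintool compound addition, following a 10-cycle baseline. Cells were inducible force-coupled HEK293 TREx D1, plated overnight at 30 C and loaded with no-wash calcium dye.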
Starred values were filed as active, the others as inactive. Shown are actives, neighbours in structure and some others; about 4.2% of the full set was active somewhere.

O=C(Nc1ccc(Br)cc1)N1CCCCCC1 was read as TRPV1 PAM -8.4, TRPV1 agonist inconclusive, D1 antagonist -49.7*, D1 potentiator -6.7 and D1 agonist 0.3.
Screening COc1cc(OC)c(NC(=O)C(C)n2nc(-c3ccc(C)c(C)c3)ccc2=O)cc1Cl (stereo unspecified) returned D1 antagonist -4.0, D1 potentiator 1.4 and D1 agonist 4.1.
Screening COC(=O)c1ccc(NC(=O)CSc2ccccn2)cc1 returned TRPV1 PAM 13.6, TRPV1 agonist -1.6, D1 antagonist 7.5, D1 potentiator -6.1 and D1 agonist 3.7.
`CC(C)N(C(=O)CSc1nc2ccc(Cl)cc2[nH]1)c1ccccc1` gave D1 antagonist -43.9*, D1 potentiator 1.1 and D1 agonist 20.4.
O=C(CSc1nc(-c2ccccc2)nc2c1Cc1ccccc1O2)N1CCCCC1 was read as D1 antagonist -0.1, D1 potentiator 2.0 and D1 agonist 5.1.
Screening CCCc1cc(=O)[nH]c(SCc2nc(-c3ccc(OC)cc3)no2)n1 returned D1 antagonist 8.0, D1 potentiator -1.4 and D1 agonist 5.2.
Screening CCOC(=O)C1=NOC2C(=O)N(c3ccc(Cl)cc3Cl)C(=O)C12 (stereo unspecified) returned TRPV1 PAM 5.4, TRPV1 agonist 2.4, D1 antagonist -3.6, D1 potentiator -3.5 and D1 agonist 1.7.
CCN(CC)S(=O)(=O)c1ccc2c(c1)N(CC(=O)Nc1c(C)cc(C)cc1C)C(=O)CS2 was read as D1 antagonist 5.6, D1 potentiator -2.6 and D1 agonist 2.6.
COC(=O)C(C)Sc1snnc1-c1ccccc1 (stereo unspecified) was read as TRPV1 PAM 8.7, TRPV1 agonist 0.9, D1 antagonist -5.6, D1 potentiator -2.6 and D1 agonist 5.1.
For Cc1ccc(NC(=O)Cc2coc3ccc(C(C)C)cc23)cc1Cl the results were D1 antagonist -2.1, D1 potentiator 0.3 and D1 agonist 38.5*.
For O=C(Nc1ccc2c(c1)OCO2)c1ccc2c(c1)OCO2 the results were TRPV1 PAM -14.9, TRPV1 agonist inconclusive, D1 antagonist 4.9, D1 potentiator -2.4 and D1 agonist -0.1.
For CC(=O)OCc1cc(=O)n2nc(C3CCCCC3)sc2n1 the results were D1 antagonist -6.5, D1 potentiator -3.2 and D1 agonist 1.9.
`CCOC(=O)NC(NC(=S)Nc1ccc(OC)cc1)C(Cl)(Cl)Cl` (stereo unspecified) gave TRPV1 PAM 6.1, TRPV1 agonist 4.3, D1 antagonist -33.9*, D1 potentiator -10.4 and D1 agonist 2.5.
For Cn1c(CNC(=O)CSc2nc(-c3ccccc3F)nc3cc(=O)[nH]n23)nc2ccccc21 the results were D1 antagonist -57.6*, D1 potentiator -4.1 and D1 agonist 0.4.
O=C1CCCN1CCCNC(=S)Nc1ccccc1 was read as TRPV1 PAM -9.4, TRPV1 agonist 7.1, D1 antagonist -38.2*, D1 potentiator -2.6 and D1 agonist 4.8.
CCCCC(=O)NC(=S)NNC(=O)c1ccc(Cl)cc1Cl was read as TRPV1 PAM inconclusive, TRPV1 agonist -1.1, D1 antagonist -21.0, D1 potentiator -0.3 and D1 agonist 0.1.
`CC1=Nc2ccccc2/C1=C/c1sc(=S)n(-c2cccc(C(=O)O)c2)c1O` gave TRPV1 PAM -3.9, TRPV1 agonist 12.3, D1 antagonist -4.8, D1 potentiator 2.5 and D1 agonist 48.9*.
Screening Cc1ccc(NC(=O)NC2CCCCCCC2)cc1 returned TRPV1 PAM -5.6, TRPV1 agonist inconclusive, D1 antagonist -32.3*, D1 potentiator -10.9 and D1 agonist 1.5.
Screening CCCOc1ccc(Br)cc1/C=N/O returned TRPV1 PAM -2.8, TRPV1 agonist 3.0, D1 antagonist -18.2, D1 potentiator -11.8 and D1 agonist 42.6*.
O=C(O)c1cccc(Nc2ccc([N+](=O)[O-])cn2)c1 was read as TRPV1 PAM 5.5, TRPV1 agonist 2.6, D1 antagonist -35.1*, D1 potentiator -6.4 and D1 agonist -1.3.
Screening COC(=O)c1ccc(OC)c(Cn2c(=O)n(-c3ccc(C)cc3)c(=O)c3c2cnn3C)c1 returned D1 antagonist -3.1, D1 potentiator 0.9 and D1 agonist 2.6.
Cc1ccccc1C(=O)NNC(=S)NC(=O)c1ccccc1 was read as TRPV1 PAM -16.5, TRPV1 agonist 28.8, D1 antagonist -37.3*, D1 potentiator -0.7 and D1 agonist 279.3*.
O=C(Nc1cccc(O)c1)c1cc(-c2cccs2)on1 was read as TRPV1 PAM -8.7, TRPV1 agonist inconclusive, D1 antagonist -38.1*, D1 potentiator -8.5 and D1 agonist 9.0.
O=C(Nc1ccc(Br)cc1)c1cccc(N2C(=O)C3C4CCC(C4)C3C2=O)c1 (stereo unspecified) was read as TRPV1 PAM -11.3, TRPV1 agonist 20.9, D1 antagonist -39.5*, D1 potentiator -5.5 and D1 agonist 5.8.
Screening CNc1snc(C)c1C(=O)OC(C)C(=O)Nc1ccccc1 (stereo unspecified) returned TRPV1 PAM 13.5, TRPV1 agonist 7.7, D1 antagonist -32.0*, D1 potentiator -5.7 and D1 agonist 8.8.
For CN(C)c1ccc(NC2=C(Cl)C(=O)c3ccccc3C2=O)cc1 the results were TRPV1 PAM -2.1, TRPV1 agonist 3.0, D1 antagonist -65.7*, D1 potentiator -12.6 and D1 agonist 9.1.
For COC(=O)c1ccc(C(=O)N2CCCC(Nc3ccc(C(C)C)cc3)C2)nc1 (stereo unspecified) the results were TRPV1 PAM 1.9, TRPV1 agonist 82.8*, D1 antagonist -10.3, D1 potentiator -2.8 and D1 agonist 8.1.
Screening Cc1ccc(CNC(=O)c2ccc(N3Cc4ccccc4Oc4ncccc43)s2)cc1 returned D1 antagonist 19.0, D1 potentiator -0.8 and D1 agonist -1.0.
Screening O=C(CSc1ccccn1)Nc1ccc(Cl)c([N+](=O)[O-])c1 returned TRPV1 PAM inconclusive, TRPV1 agonist 8.1, D1 antagonist -33.7*, D1 potentiator -4.8 and D1 agonist 7.5.
